About 83,000 compounds went through this panel and 20% of them were active in at least one assay; those are over-represented in the sample as a whole.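 The test compound was applied at a single concentration to cells in 96-well plates for 48 hours, and percent growth was recorded.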 A number with no mark means an inactive call. Active and inactive are the calls of the source. How the source made its calls: active means growth percent below 10; inactive means the rest.

Experiment in all cases: NCI-60 one-dose screen, 48 h (100 = growth as untreated, 0 = no growth, -100 = all killed)
In one test the test system is HOP-62 NSCLC. To be noted: 10 µM unless noted.
The subject of the next test is A549/ATCC NSCLC. To be noted: 10 µM unless noted.
For the next test, the system named is MALME-3M melanoma. The settings on record: 10 µM unless noted.
A further test concerns RXF 393 renal. The settings on record: 10 µM unless noted.
Another test has as its system SF-295 CNS. The settings on record: 10 µM unless noted.
The test system of the next test is UACC-257 melanoma. The settings on record: 10 µM unless noted.
In the next test the test system is SNB-75 CNS. To be noted: 10 µM unless noted.
For another test, the system named is SNB-19 CNS. To be noted: 10 µM unless noted.
For another test, the system named is LOX IMVI melanoma. The settings on record: 10 µM unless noted.
The subject of another test is SK-MEL-28 melanoma. To be noted: 10 µM unless noted.
Another test concerns SK-MEL-2 melanoma. To be noted: 10 µM unless noted.
A further test relates to SN12C renal. The settings on record: 10 µM unless noted.
The next test has as its system A498 renal. The settings on record: 10 µM unless noted.
The next test relates to MOLT-4 leukemia. The settings on record: 10 µM.
The test system of the next test is OVCAR-8 ovarian. The settings on record: 10 µM unless noted.
For the next test, the system named is OVCAR-4 ovarian. To be noted: 10 µM unless noted.
A further test relates to SK-OV-3 ovarian. The settings on record: 10 µM unless noted.
Another test deals with BT-549 breast. To be noted: 10 µM.
The next test deals with HCC-2998 colon. To be noted: 10 µM unless noted.
Another test concerns DU-145 prostate. To be noted: 10 µM unless noted.

In the case of `c1ccc(CCN2CCCCC2Cc2ccccc2)cc1` (centres undefined), the growth in the test with HOP-62 NSCLC is 97.2%; in the test with A549/ATCC NSCLC, 96.2%; with MALME-3M melanoma, 97.7%; with RXF 393 renal, 117%; in the test with SF-295 CNS it was 91.4%; with UACC-257 melanoma, 98.5%. The growth in the test with SNB-75 CNS is 107%; in the test on SNB-19 CNS, 111%; in the test on LOX IMVI melanoma, 90.9%; in the test on SK-MEL-28 melanoma, 97.5%; in the test with SK-MEL-2 melanoma it was 87.7%; with SN12C renal it was 99.2%. The growth in the test on A498 renal is 89.5%; in the test on MOLT-4 leukemia, 92.7%; with OVCAR-8 ovarian, 106%; in the test on OVCAR-4 ovarian it was 115%; with SK-OV-3 ovarian it was 106%; with BT-549 breast, 111%. In addition, the growth in the test on HCC-2998 colon is 83.6%.
On to `C[CH2][Pb]([CH2]C)([CH2]C)[O]C(=O)COC`, for which the growth with HOP-62 NSCLC was -16.2% (active); in the test on DU-145 prostate, 10.3%; in the test with MALME-3M melanoma, 10.6%; with RXF 393 renal, -8.73% (active); in the test on SF-295 CNS, -58.5% (active); in the test on SNB-75 CNS it was -4.45% (active). Besides, the growth was -20.8% (active) with LOX IMVI melanoma; 18.2% in the test on SK-MEL-28 melanoma; -38.7% (active) in the test on SK-MEL-2 melanoma; 2.97% (active) in the test with SN12C renal; -3.55% (active) in the test with A498 renal; -37.7% (active) in the test on MOLT-4 leukemia. Besides, the growth in the test with OVCAR-8 ovarian is 3.57% (active); with OVCAR-4 ovarian it was 9.63% (active); in the test with SK-OV-3 ovarian it was -3.94% (active); with BT-549 breast it was -18.8% (active); in the test on HCC-2998 colon, -49.9% (active).
In the case of `CC(=O)O[C@H]1C[C@H](O[C@H]2[C@@H](O)C[C@H](O[C@H]3[C@@H](O)C[C@H](O[C@H]4CC[C@@]5(C)C(CCC6C5C[C@@H](O)[C@]5(C)[C@@H](C7=CC(=O)OC7)CC[C@]65O)C4)O[C@@H]3C)O[C@@H]2C)O[C@H](C)[C@H]1O[C@@H]1O[C@H](CO)[C@@H](O)[C@H](O)[C@H]1O` (some centres undefined), the growth with A549/ATCC NSCLC is -100% (active); in the test with DU-145 prostate, -100% (active); with MALME-3M melanoma, -36% (active); in the test with RXF 393 renal it was -53.8% (active); with SF-295 CNS, -84% (active); in the test with UACC-257 melanoma, -100% (active). The growth is -66.1% (active) with SNB-75 CNS; -100% (active) in the test with SNB-19 CNS; -97.4% (active) with LOX IMVI melanoma; -70.5% (active) in the test on SK-MEL-28 melanoma; -38.9% (active) in the test on SN12C renal; -19.5% (active) with A498 renal. Also, the growth with MOLT-4 leukemia is -32.1% (active); in the test with OVCAR-8 ovarian, -92.6% (active); with OVCAR-4 ovarian it was -70.4% (active); in the test on SK-OV-3 ovarian, -97.4% (active); in the test on BT-549 breast, -91% (active); in the test on HCC-2998 colon, -95% (active).
